HCMV inh = blocks human cytomegalovirus replication. HFF cells, HCMV-luciferase reporter, 72 h; active compounds read low. activity change, negative = inhibition, % at 57.5 µM. 410,000 tested, 4.5% active; in the data active = activity change below about -60%; inconclusive = no clear call, values can overlap the other calls; inactive = above about -39%
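HFF cells seeded 16 h at 37C, treated with compounds, infected with luciferase-reporter HCMV at MOI 1 PFU/cell; luciferase read at 72 h post infection, normalized to buffer-only and Salinomycin controls.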
HCV inh = blocks hepatitis C virus. Potency, µM (top dose mostly 41.8 µM), hits mostly inhibitors. Huh7.5.1 HCVcc-Cre infection, luciferase reporter, 44 h. 340,000 tested, 3.4% active
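1,000 cells/well; 4 h culture; + compound; + HCVcc-Cre (~0.5 moi); 44 h; luciferase substrate, RT 15 min; read 15 sec.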
VACV mCherry inh = vaccinia inhibition (mCherry reporter); Vaccinia virus mCherry reporter infection, fluorescence; Potency, µM (series often up to 36.5 µM), most hits filed as inhibitors; 310,000 tested, 0.63% active; calls by dose curve; tested in A549 cells; note: nearly all actives have a fitted effect of over 35% in size
FMDV inh = antivirals against foot and mouth disease virus. Potency, µM (series often up to 57.9 µM), hits mostly inhibitors. FMDV antiviral cell-based qHTS. 410,000 tested, 1.2% active; calls by dose curve; tested in HEK293T cells; note: read-out not given here; nearly all actives have a fitted effect of over 45% in size
Vaccinia Venus = inhibitors of vaccinia virus (Venus reporter). Vaccinia virus Venus reporter expression, fluorescence. Potency, µM (titrated, usually from 36.5 µM), hits mostly inhibitors. 330,000 tested, 0.46% active; calls by dose curve; tested in A549 cells; note: nearly all actives have a fitted effect of over 30% in size
Giardia FBPA inh = blocks Giardia fructose-bisphosphate aldolase activity; Potency, µM (doses to about 59.6 µM), usual class: inhibitors; purified Giardia FBPA; 290,000 tested, 0.71% active; A8B2U2; note: nearly all actives have a fitted effect of over 55% in size
Target sequence (A8B2U2 whole entry, looked up): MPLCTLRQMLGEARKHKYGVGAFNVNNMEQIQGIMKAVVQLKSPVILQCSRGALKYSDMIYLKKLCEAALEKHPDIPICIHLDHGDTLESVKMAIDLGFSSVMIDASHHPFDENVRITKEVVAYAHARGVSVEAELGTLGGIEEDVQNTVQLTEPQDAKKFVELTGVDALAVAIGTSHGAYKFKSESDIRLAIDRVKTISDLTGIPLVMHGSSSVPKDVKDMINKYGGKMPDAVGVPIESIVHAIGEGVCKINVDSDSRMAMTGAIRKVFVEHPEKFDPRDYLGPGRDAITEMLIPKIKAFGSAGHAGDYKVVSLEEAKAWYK
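40 nM FBPA preincubated 10 min at RT with compound (up to 57.5 uM final), then substrate plus GAPDH/TPI/NAD/arsenate coupling and diaphorase/resazurin added. Fluorescence read after 20 min at RT, 525/598 nm.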
Each line names hits and unclear results; the compound was inactive in the other large screens; ! = not active in a repeat. Sampled rows, rich in hits. Any-hit rate of the full collection: about 7.5%. Unless noted, calls come from the whole dose curve; as a rule, active = well fitted curve in the direction sought with a large enough effect; inconclusive = small, poorly fitted or top-dose-only effect, or another doubt; inactive = no such curve, though single readings can be large; an effect the other way counts as inactive or inconclusive.

C=CCC[C@@H](Cc1ccc(F)cc1)C(=O)OC[C@@H](Cc1c[nH]c2ccccc12)NC(=O)[C@H](CC=C)CC(=O)N(CCO)Cc1ccccc1	HCV inh inconclusive, VACV mCherry inh inconclusive, FMDV inh inconclusive, Vaccinia Venus 14µM (no result: Giardia FBPA inh)
COC1=CC(=O)C=C(OC)C1=O	FMDV inh 28µM!, Giardia FBPA inh 7.1µM
CCOC(=O)c1ccc2c(c1)N(Cc1ccccc1)C(=O)c1ccccc1S2	none (no result: HCV inh, Giardia FBPA inh)
Oc1ccc(/C=N/n2c(-c3ccco3)csc2=Nc2cccnc2)c(O)c1	HCMV inh inconclusive, VACV mCherry inh 10µM, Vaccinia Venus 10µM
O=C(NCc1ccccc1C(F)(F)F)c1cccc2c1C(=O)c1ccc(N3CCC(N4CCCCC4)CC3)cc1S2(=O)=O	HCMV inh -100, VACV mCherry inh inconclusive, Vaccinia Venus inconclusive (no result: HCV inh, Giardia FBPA inh)
CCOC(=O)[C@]12CCC=C1N(Cc1ccc3c(c1)OCO3)C(=O)[C@H](CC(=O)NCC1CCCCC1)C2	none (no result: HCV inh, Giardia FBPA inh)
N#CCCn1cc(C(=O)Nc2ccc([N+](=O)[O-])cc2)c(-c2ccc3c(c2)OCCO3)n1	HCMV inh -67
COc1ccc(-n2nc(C(=O)NCC(=O)Nc3ccc(F)cc3)c3ccccc3c2=O)cc1	none
O=C1c2ccccc2C(c2nnnn2C2CCCCC2)N1CCc1ccc(O)cc1 (centres undefined)	none (no result: HCV inh, Giardia FBPA inh)
COc1cc(C(=O)Nc2ccc(N3CCN(C(=O)c4ccc(C)cc4)CC3)cc2)cc(OC)c1OC	HCMV inh inconclusive, HCV inh inconclusive (no result: VACV mCherry inh, Vaccinia Venus, Giardia FBPA inh)
CCC1CN(C(=O)N2CCC(C(=O)NCCN(CC)CC)CC2)c2cc(C)ccc2O1 (centres undefined)	HCMV inh inconclusive (no result: HCV inh, Giardia FBPA inh)
Cc1ccc(NC(=O)c2ccc([N+](=O)[O-])cc2)cc1S(=O)(=O)N(C)C	HCMV inh inconclusive, HCV inh inconclusive
O=C(CSc1ncccn1)NCc1cccc(Cl)c1	none
CCc1cccc(NC(=O)Cn2c(=O)n(Cc3ccccc3)c(=O)c3c2c2cc(OC)ccc2n3C)c1	none (no result: HCV inh, Giardia FBPA inh)
Cc1cc(Br)c(NC(=O)Cn2c([N+](=O)[O-])cnc2C)cc1C	none
Cc1ccc(NC(=O)C2CCN(c3cnccn3)CC2)cc1C	none (no result: VACV mCherry inh, Vaccinia Venus)
CC1CN=C(c2cc(Cl)c(N)c(Cl)c2)c2c3ccccc3nn21 (centres undefined)	none (no result: HCV inh, VACV mCherry inh, FMDV inh, Vaccinia Venus, Giardia FBPA inh)
CCOC(=O)c1cc(C)sc1NC(=O)CSc1nccn1C	HCMV inh inconclusive, HCV inh 13µM (no result: Giardia FBPA inh)
O=C(Cc1cn(-c2ccccc2)nc1-c1ccccc1)N1CCCCC1	HCMV inh inconclusive
COc1ccc(C(C[N+](=O)[O-])C2(c3ccc(OC)c(OC)c3)C(=O)c3ccccc3C2=O)cc1 (centres undefined)	HCV inh inconclusive, VACV mCherry inh 11µM, Vaccinia Venus inconclusive (no result: HCMV inh)
CN(CC(O)COc1ccc(OCC(O)CN(C)C2CCCCC2)cc1)C1CCCCC1 (centres undefined)	HCMV inh inconclusive, HCV inh 16µM
Cc1noc(/C=C/c2ccccc2F)c1S(=O)(=O)N1CCC(C(=O)NCc2ccco2)CC1	none (no result: HCV inh, Giardia FBPA inh)
CCOc1cc(-c2nc(-c3ccccc3)c(-c3cc([N+](=O)[O-])ccc3C)[nH]2)ccc1O	HCMV inh -82, HCV inh inconclusive, FMDV inh inconclusive (no result: VACV mCherry inh, Vaccinia Venus)
COCCN(C(=O)CNC(=O)c1ccco1)C(C(=O)NC1CCCC1)c1ccccc1F (centres undefined)	none (no result: Giardia FBPA inh)
COc1ccc(C2Nc3ccc(NC(C)=O)cc3C(=O)N2Cc2ccccc2)cc1COc1ccc(NC(C)=O)cc1 (centres undefined)	none (no result: HCMV inh, HCV inh, FMDV inh, Giardia FBPA inh)
Cc1noc(C)c1S(=O)(=O)N1CCCC(C(=O)Nc2ccc(Cl)cn2)C1 (centres undefined)	HCV inh inconclusive, FMDV inh 32µM
CC1CCN(c2ccc3c(c2)S(=O)(=O)c2cccc(C(=O)NC4CC4)c2C3=O)CC1	HCMV inh -62 (no result: Giardia FBPA inh)
CN1C(=O)/C(=C/c2ccccc2Cl)Sc2ccc(C(=O)NCc3cccnc3)cc21	FMDV inh 40µM
Cc1ccccc1C(=O)N1CCN(c2ccc(NC(=S)NC(=O)c3ccco3)cc2)CC1	HCMV inh -87, FMDV inh 25µM (no result: VACV mCherry inh, Vaccinia Venus)
Cc1sc2ncnc(NCCCO)c2c1C	none
O=C(/C=C/c1cn(-c2ccccc2)nc1-c1cccnc1)N1CCCCC1	HCMV inh -60, HCV inh inconclusive, FMDV inh inconclusive (no result: VACV mCherry inh, Vaccinia Venus)
COc1cc(/C=C/C(=O)N2CCN(CC(O)COc3ccccc3)CC2)cc(OC)c1OC (centres undefined)	HCMV inh -82, FMDV inh inconclusive (no result: VACV mCherry inh)
Cn1c2ccccc2c(=O)c2ccc(C#CC3(N)CCCCC3)cc21	HCV inh 11µM, Vaccinia Venus inconclusive
O=C(NNC(=O)c1ccccc1C(=O)O)c1ccc(O)cc1	HCV inh 13µM
CCOc1ccc(CNC(=O)Nc2ccc3c(c2)N(C)C(=O)c2ccccc2S3)cc1	HCMV inh -62, VACV mCherry inh inconclusive, FMDV inh inconclusive (no result: HCV inh, Giardia FBPA inh)
CC(=O)N1CCN(c2ccc(NC(=O)c3cccc(Cl)c3Cl)cc2)CC1	none
CC1(C)CC(=O)C=C(N2CCNCC2)C1	none (no result: VACV mCherry inh, Vaccinia Venus)
Cc1cccn2cc(-c3cccc(S(=O)(=O)N4CC(C)OC(C)C4)c3)nc12 (centres undefined)	none (no result: VACV mCherry inh, Vaccinia Venus, Giardia FBPA inh)
COc1cc(C(=O)N2CCN(CC(O)COc3ccccc3)CC2)cc(OC)c1OC (centres undefined)	none (no result: Giardia FBPA inh)
O=c1cc(-c2ccc(F)cc2)nc(SCc2nc(-c3cccc(C(F)(F)F)c3)no2)[nH]1	none (no result: HCV inh, Giardia FBPA inh)
CC(C)CN(C(=O)CCNC(=O)c1ccccc1Cl)C1CCS(=O)(=O)C1 (centres undefined)	none (no result: VACV mCherry inh, Vaccinia Venus, Giardia FBPA inh)
O=C(NCCc1ccccc1Cl)C1CCC(=O)N(C2CCCCCC2)C1 (centres undefined)	none (no result: VACV mCherry inh, Vaccinia Venus)
N=c1c(S(=O)(=O)c2ccc(Cl)cc2)cc2c(=O)n3ccccc3nc2n1CCN1CCOCC1	HCV inh 13µM
CCOc1ccc(NC(=O)C2CCN(S(=O)(=O)c3c(C)noc3/C=C/c3ccco3)CC2)cc1	HCMV inh -78 (no result: HCV inh, Giardia FBPA inh)
O=[N+]([O-])c1ccc(P(=O)(Cc2ccccc2)c2ccccc2O)cc1 (centres undefined)	HCMV inh inconclusive
COC(=O)c1sccc1S(=O)(=O)N(CC(=O)NCc1ccc(F)cc1)c1ccc(C)c(C)c1	none (no result: HCV inh, Giardia FBPA inh)
O=C(Nc1ccc(Cl)c(S(=O)(=O)N2CCOCC2)c1)c1ccc(OCC2CCCO2)cc1 (centres undefined)	HCV inh inconclusive, FMDV inh 7.9µM (no result: HCMV inh)
COc1ccc(C2c3ccc(O)cc3Oc3ncn4nc(-c5cccnc5)nc4c32)cc1OC (centres undefined)	HCV inh 28µM, VACV mCherry inh inconclusive, FMDV inh inconclusive, Vaccinia Venus inconclusive
Cc1ccc(NC(=O)c2ccc(OC(F)F)cc2)cc1S(=O)(=O)N(C)C	HCMV inh -95, HCV inh 7.9µM, VACV mCherry inh inconclusive, FMDV inh inconclusive
COCCNC(=O)c1cccc2c1C(=O)c1ccc(N3CCOCC3)cc1S2(=O)=O	HCMV inh -102 (no result: Giardia FBPA inh)
OC(COc1ccc(OCC(O)CN2CCCCCC2)cc1)CN1CCCCCC1 (centres undefined)	HCV inh 7.1µM (no result: HCMV inh, VACV mCherry inh)
